# Test results published in PubChem BioAssay (EPA / NIEHS).
# Calls of active or inactive are those of the source. The calls were made as follows: active = hit-call score of the fitted dose curve at least 0.9, where 1 is the maximum; inactive = score below 0.9.
# Assays:
# Conditions in all cases: mRNA level, 48 h; actives raise or lower the signal
# [1] = read-out: Heat shock 70 kDa protein 1 (HSPA1A), gene 3303; assay: LTEA_HepaRG_HSPA1A: Life Technologies and Expression Analysis (LTEA) Assay for Heat shock 70 kDa protein 1 (HSPA1A) using HepaRG (AID 2283502)
# How it was run: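 HSPA1A expression measured by qRT-PCR with ACTB/GAPDH/POLR2A normalization; curves fitted in both directions relative to DMSO vehicle. Exposure: 48 h in HepaRG cells, duplicate 8-point half-log series from 100 uM, 0.5% DMSO, serum-free induction medium.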
# [2] = read-out: Hypoxia-inducible factor 1-alpha (Homo sapiens) (UniProt Q16665); assay: LTEA_HepaRG_HIF1A: Life Technologies and Expression Analysis (LTEA) Assay for Hypoxia-inducible factor 1 (HIF1A) Trancription factor using HepaRG (AID 2283503)
# How it was run: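 HIF1A transcript level read by qRT-PCR (ACTB, GAPDH, POLR2A normalization) after 48 h chemical exposure of HepaRG cultures. Eight half-log concentrations, top 100 uM, 0.5% DMSO vehicle, duplicates; bidirectional curve fit against DMSO baseline.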
# [3] = read-out: 3-Hydroxy-3-Methylglutaryl-CoA Synthase 2 (HMGCS2), HMGCS2 (gene 3158); assay: LTEA_HepaRG_HMGCS2: Life Technologies and Expression Analysis (LTEA) Assay for 3-Hydroxy-3-Methylglutaryl-CoA Synthase 2 (HMGCS2) using HepaRG (AID 2283504)
# How it was run: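 Readout is HMGCS2 transcript by qRT-PCR, housekeeping-normalised (ACTB/GAPDH/POLR2A) and fitted bidirectionally against 0.5% DMSO. Differentiated HepaRG cells received chemicals 48 h, duplicate wells, eight half-log concentrations topping at 100 uM.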
# HGF (gene 3082) = assay: LTEA_HepaRG_HGF: Life Technologies and Expression Analysis (LTEA) Assay for Hepatocyte Growth Facto (HGF) using HepaRG (AID 2283505)
# How it was run: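 HGF transcript was quantified by TaqMan qRT-PCR against three housekeeping genes after 48 h treatment of HepaRG cells. Exposure ran in duplicate over eight half-log steps topping at 100 uM in 0.5% DMSO vehicle.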
# [4] = read-out: Insulin Like Growth Factor 1 (IGF1), IGF1 (gene 3479); assay: LTEA_HepaRG_IGF1: Life Technologies and Expression Analysis (LTEA) Assay for Insulin Like Growth Factor 1 (IGF1) using HepaRG (AID 2283506)
# How it was run: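 Expression measured by TaqMan qRT-PCR on a Fluidigm array, with three housekeeping genes for normalisation, after 48 h treatment of HepaRG cells. Top concentration 100 uM with half-log steps, 0.5% DMSO vehicle, bidirectional fit.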
# [5] = read-out: Intercellular Adhesion Molecule 1 (ICAM1), ICAM1 (gene 3383); assay: LTEA_HepaRG_ICAM1: Life Technologies and Expression Analysis (LTEA) Assay for Intercellular Adhesion Molecule 1 (ICAM1) using HepaRG (AID 2283507)
# How it was run: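 ICAM1 transcript levels measured by qRT-PCR, normalized to three housekeeping genes (ACTB, GAPDH, POLR2A), after 48 h chemical exposure of HepaRG cells. Duplicate eight-point half-log series from 100 uM in 0.5% DMSO; gain or loss fitted against vehicle.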
# [6] = read-out: Insulin-like growth factor-binding protein 1 (IGFBP1), IGFBP1 (gene 3484); assay: LTEA_HepaRG_IGFBP1: Life Technologies and Expression Analysis (LTEA) Assay for Insulin-like growth factor-binding protein 1 (IGFBP1) using HepaRG (AID 2283508)
# How it was run: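 Read-out is qRT-PCR transcript level normalized to three housekeeping genes, fitted in both directions against 0.5% DMSO. Differentiated HepaRG cells received eight half-log concentrations (top 100 uM) in duplicate for 48 h in serum-free induction medium.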
# [7] = read-out: Interleukin 6 (IL6), IL6 (gene 3569); assay: LTEA_HepaRG_IL6: Life Technologies and Expression Analysis (LTEA) Assay for Interleukin 6 (IL6) using HepaRG (AID 2283509)
# How it was run: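 Changes in IL6 mRNA, up or down relative to 0.5% DMSO controls, were derived from concentration-response curves in human HepaRG cells treated for 48 h at up to 100 uM, with ACTB, GAPDH and POLR2A as normalizers.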
# [8] = read-out: Interleukin 6 Receptor (IL6R), IL6R (gene 3570); assay: LTEA_HepaRG_IL6R: Life Technologies and Expression Analysis (LTEA) Assay for Interleukin 6 Receptor (IL6R) using HepaRG (AID 2283510)
# How it was run: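 IL6R transcript level by qRT-PCR after 48 h chemical exposure (8-point, half-log, max 100 uM, 0.5% DMSO vehicle) of HepaRG cells in serum-free induction medium. Normalized to three housekeeping genes; curves fitted in both directions relative to DMSO.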
# [9] = read-out: Potassium channel subfamily K member 1 (KCNK1), KCNK1 (gene 3775); assay: LTEA_HepaRG_KCNK1: Life Technologies and Expression Analysis (LTEA) Assay for Potassium channel subfamily K member 1 (KCNK1) using HepaRG (AID 2283511)
# How it was run: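 Human HepaRG cultures receive test chemicals for 48 h in 0.5% DMSO, top concentration 100 uM with half-log dilutions. Induction or suppression of KCNK1 mRNA relative to DMSO is derived by bidirectional fitting of qRT-PCR data.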
# [10] = read-out: JUN Transcription Factor, JUN (gene 3725); assay: LTEA_HepaRG_JUN: Life Technologies and Expression Analysis (LTEA) Assay for JUN Transcription Factor using HepaRG (AID 2283513)
# How it was run: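 mRNA measured by TaqMan qRT-PCR after 48 h chemical exposure of HepaRG cultures; normalization to three housekeeping genes. Duplicate eight-point half-log curves from 100 uM in 0.5% DMSO; gain or loss fitted against DMSO baseline.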
# [11] = read-out: Lipase C (LIPC), LIPC (gene 3990); assay: LTEA_HepaRG_LIPC: Life Technologies and Expression Analysis (LTEA) Assay for Lipase C (LIPC) using HepaRG (AID 2283514)
# How it was run: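 In this multiplexed gene-expression screen, human HepaRG cultures received test chemicals for 48 h across eight concentrations with 100 uM highest, in duplicate. Values reflect LIPC mRNA induction or suppression versus DMSO vehicle, from normalized qRT-PCR.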
# [12] = read-out: Lipoprotein lipase (LPL), LPL (gene 4023); assay: LTEA_HepaRG_LPL: Life Technologies and Expression Analysis (LTEA) Assay for Lipoprotein lipase (LPL) using HepaRG (AID 2283515)
# How it was run: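 Concentration-response testing used half-log steps from 100 uM in 0.5% DMSO on human HepaRG cells, 48 h, duplicate wells. Phenobarbital 1 mM served as induction control; LPL mRNA was normalized to ACTB, GAPDH, POLR2A.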
# [13] = read-out: matrix metalloproteinase-10 (MMP10), MMP10 (gene 4319); assay: LTEA_HepaRG_MMP10: Life Technologies and Expression Analysis (LTEA) Assay for matrix metalloproteinase-10 (MMP10) using HepaRG (AID 2283517)
# How it was run: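 In differentiated HepaRG cultures kept in 0.5% DMSO, test chemicals act for 48 h over an eight-point range with a top dose of 100 uM. Expression is then quantified by TaqMan RT-PCR against ACTB, GAPDH and POLR2A.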
# MYC, MYC (gene 4609) = assay: LTEA_HepaRG_MYC: Life Technologies and Expression Analysis (LTEA) Assay for MYC using HepaRG (AID 2283518)
# How it was run: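 MYC transcript changes, up or down relative to 0.5% DMSO, from TaqMan qRT-PCR normalized to three housekeeping genes. Human HepaRG cultures received chemicals for 48 h at eight half-log concentrations up to 100 uM, in duplicate.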
# [14] = read-out: matrix metalloproteinase-3 (MMP3), MMP3 (gene 4314); assay: LTEA_HepaRG_MMP3: Life Technologies and Expression Analysis (LTEA) Assay for matrix metalloproteinase-3 (MMP3) using HepaRG (AID 2283519)
# How it was run: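 Human liver HepaRG cultures received chemicals (top concentration 100 uM, 0.5% DMSO) for 48 h in duplicate. MMP3 mRNA induction or loss was then assessed via TaqMan qRT-PCR with housekeeping-gene normalisation.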
# [15] = read-out: Paternally Expressed 10 (PEG10), PEG10 (gene 23089); assay: LTEA_HepaRG_PEG10: Life Technologies and Expression Analysis (LTEA) Assay for Paternally Expressed 10 (PEG10) using HepaRG (AID 2283520)
# How it was run: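 PEG10 transcript measured by Fluidigm qRT-PCR, normalized to three housekeeping genes, in HepaRG cells treated 48 h (highest 100 uM, half-log steps, 0.5% DMSO vehicle). Cells plated 48 h before switching to serum-free induction medium.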
# [16] = read-out: Nuclear factor NF-kappa-B p105 subunit (Homo sapiens) (UniProt P19838); assay: LTEA_HepaRG_NFKB1: Life Technologies and Expression Analysis (LTEA) Assay for Nuclear Factor Kappa B Subunit 1 (NFKB1) using HepaRG (AID 2283521);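 also: differentiated human HepaRG liver cells in serum-free induction medium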
# How it was run: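 Human HepaRG cells receive eight half-log concentrations, highest 100 uM, for 48 h. NFKB1 expression is then quantified by qRT-PCR and analysed for up- or down-regulation relative to 0.5% DMSO vehicle.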
# [17] = read-out: Keratin 19 (KRT19), KRT19 (gene 3880); assay: LTEA_HepaRG_KRT19: Life Technologies and Expression Analysis (LTEA) Assay for Keratin 19 (KRT19) using HepaRG (AID 2283512)
# How it was run: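 KRT19 transcript measured by TaqMan qRT-PCR, referenced to three housekeeping genes, after HepaRG cells received test chemicals for 48 h. Eight half-log concentrations, top 100 uM, 0.5% DMSO vehicle; increases and decreases both fitted.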
# [18] = read-out: MicroRNA 122 (MIR122), gene 406906; assay: LTEA_HepaRG_MIR122: Life Technologies and Expression Analysis (LTEA) Assay for MicroRNA 122 (MIR122) using HepaRG (AID 2283516); also: the transcript read is the microRNA miR-122
# How it was run: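 Expression measured by microfluidic qRT-PCR with three housekeeping genes for normalisation, after 48 h treatment of HepaRG cultures. Eight concentrations (top 100 uM, half-log steps, 0.5% DMSO vehicle) in duplicate; gain or loss fitted relative to vehicle.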
# Sequence of Hypoxia-inducible factor 1-alpha (Homo sapiens) (Q16665 whole entry, looked up): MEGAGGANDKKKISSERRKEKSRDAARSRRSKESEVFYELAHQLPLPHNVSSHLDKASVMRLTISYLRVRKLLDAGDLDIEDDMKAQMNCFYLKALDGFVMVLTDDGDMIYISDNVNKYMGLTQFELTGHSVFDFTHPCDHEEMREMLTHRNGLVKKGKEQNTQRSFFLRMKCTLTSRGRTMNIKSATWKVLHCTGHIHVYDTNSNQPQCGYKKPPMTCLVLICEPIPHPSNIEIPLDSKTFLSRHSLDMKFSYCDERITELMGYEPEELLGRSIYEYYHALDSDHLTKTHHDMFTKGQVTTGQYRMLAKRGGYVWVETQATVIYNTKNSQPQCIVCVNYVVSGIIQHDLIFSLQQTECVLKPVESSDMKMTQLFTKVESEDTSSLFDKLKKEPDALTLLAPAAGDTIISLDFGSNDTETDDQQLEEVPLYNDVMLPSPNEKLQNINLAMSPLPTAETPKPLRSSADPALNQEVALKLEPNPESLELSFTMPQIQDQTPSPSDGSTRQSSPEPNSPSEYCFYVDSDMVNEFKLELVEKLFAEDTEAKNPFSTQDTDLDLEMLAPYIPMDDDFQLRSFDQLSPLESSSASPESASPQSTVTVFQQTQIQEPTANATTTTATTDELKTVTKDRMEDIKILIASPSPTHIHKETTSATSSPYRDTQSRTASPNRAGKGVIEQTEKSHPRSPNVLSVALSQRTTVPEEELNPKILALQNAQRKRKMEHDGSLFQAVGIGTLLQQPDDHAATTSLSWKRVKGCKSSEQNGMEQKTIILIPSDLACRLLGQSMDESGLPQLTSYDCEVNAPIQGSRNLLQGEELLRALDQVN
# Sequence of Nuclear factor NF-kappa-B p105 subunit (Homo sapiens) (P19838 whole entry, looked up): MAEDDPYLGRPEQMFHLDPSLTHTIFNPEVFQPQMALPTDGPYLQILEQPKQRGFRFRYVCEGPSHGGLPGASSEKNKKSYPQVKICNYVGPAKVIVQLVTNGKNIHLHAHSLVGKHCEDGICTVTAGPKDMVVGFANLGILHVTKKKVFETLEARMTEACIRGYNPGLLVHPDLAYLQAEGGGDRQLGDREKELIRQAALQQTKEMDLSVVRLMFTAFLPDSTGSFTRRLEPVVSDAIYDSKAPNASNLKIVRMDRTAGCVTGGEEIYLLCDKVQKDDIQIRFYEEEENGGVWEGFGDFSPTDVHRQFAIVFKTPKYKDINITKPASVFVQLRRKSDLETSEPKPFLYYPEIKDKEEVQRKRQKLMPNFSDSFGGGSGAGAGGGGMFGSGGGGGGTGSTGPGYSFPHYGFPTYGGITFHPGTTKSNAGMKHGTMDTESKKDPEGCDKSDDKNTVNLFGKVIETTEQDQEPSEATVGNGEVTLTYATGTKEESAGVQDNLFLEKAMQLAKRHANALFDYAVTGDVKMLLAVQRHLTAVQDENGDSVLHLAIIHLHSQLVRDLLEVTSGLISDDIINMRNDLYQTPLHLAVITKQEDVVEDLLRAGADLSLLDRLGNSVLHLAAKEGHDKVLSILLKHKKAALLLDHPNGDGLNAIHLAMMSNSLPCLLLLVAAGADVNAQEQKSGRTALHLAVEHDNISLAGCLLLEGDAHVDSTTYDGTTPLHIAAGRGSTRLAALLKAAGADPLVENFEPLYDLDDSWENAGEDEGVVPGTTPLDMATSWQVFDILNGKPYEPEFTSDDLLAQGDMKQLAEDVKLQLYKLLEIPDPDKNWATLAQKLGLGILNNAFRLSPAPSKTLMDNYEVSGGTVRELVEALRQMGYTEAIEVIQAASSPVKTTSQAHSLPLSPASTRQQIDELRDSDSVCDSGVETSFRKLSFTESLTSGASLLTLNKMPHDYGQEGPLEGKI
structure (smiles),measurement,setting,value
Clc1ccc(C(c2ccc(Cl)cc2)C(Cl)Cl)cc1,outcome,[1],inactive
same,outcome,[2],inactive
same,outcome,[3],inactive
same,outcome,HGF (gene 3082),inactive
same,outcome,[4],inactive
same,outcome,[5],inactive
same,outcome,[6],inactive
same,outcome,[7],inactive
same,outcome,[8],inactive
same,outcome,[9],inactive
same,outcome,[10],inactive
same,outcome,[11],inactive
same,outcome,[12],inactive
same,outcome,[13],inactive
same,outcome,"MYC, MYC (gene 4609)",inactive
same,outcome,[14],inactive
same,outcome,[15],inactive
same,outcome,[16],inactive
COC(=O)Nc1nc2ccccc2[nH]1,outcome,[1],inactive
same,outcome,[2],inactive
same,outcome,[3],inactive
same,outcome,HGF (gene 3082),inactive
same,outcome,[4],inactive
same,outcome,[5],inactive
same,outcome,[6],inactive
same,outcome,[7],inactive
same,outcome,[8],inactive
same,outcome,[9],inactive
same,outcome,[11],inactive
same,outcome,[12],inactive
same,outcome,[13],inactive
same,outcome,"MYC, MYC (gene 4609)",inactive
same,outcome,[14],inactive
same,outcome,[15],inactive
CC(C)COC(=O)c1ccccc1C(=O)OCC(C)C,outcome,[1],inactive
same,outcome,[2],inactive
same,outcome,[3],inactive
same,outcome,HGF (gene 3082),inactive
same,outcome,[4],inactive
same,outcome,[5],inactive
same,outcome,[6],inactive
same,outcome,[7],inactive
same,outcome,[8],inactive
same,outcome,[9],inactive
same,outcome,[17],inactive
same,outcome,[10],inactive
same,outcome,[11],inactive
same,outcome,[12],inactive
same,outcome,[13],inactive
same,outcome,"MYC, MYC (gene 4609)",inactive
same,outcome,[14],inactive
same,outcome,[15],inactive
ClC1=C(Cl)C2(Cl)C3C(Cl)C=CC3C1(Cl)C2(Cl)Cl (stereo unspecified),AC50,[1],24 µM (active)
same,AC50,[2],33.8 µM (active)
same,outcome,[3],inactive
same,outcome,HGF (gene 3082),inactive
same,AC50,[4],5.6 µM (active)
same,outcome,[5],inactive
same,outcome,[6],inactive
same,outcome,[7],inactive
same,outcome,[8],inactive
same,outcome,[9],inactive
same,outcome,[17],inactive
same,outcome,[11],inactive
same,outcome,[12],inactive
same,outcome,[18],inactive
same,outcome,[13],inactive
same,AC50,"MYC, MYC (gene 4609)",37.1 µM (active)
same,outcome,[14],inactive
same,outcome,[15],inactive
same,outcome,[16],inactive
